# Assay results from PMC8384837, “Expanding the binding specificity for RNA recognition by a PUF domain”.
# How the values were obtained:
# Test in all cases: yeast three-hybrid, YBZ-1, SC-Leu-His + 0.5 mM 3-AT, 4 days
# Conditions in all cases: tags: N-Gal4 AD-HA kept; label: inside an RPR1-promoter hybrid RNA with tandem MS2 sites; ssRNA
# PUM1 PUF domain R5-FRW = PUM1 PUF domain R5-FRW (Homo sapiens, UniProt Q14671 828-1176, C1007F;Q1011W)
# Summary of the method: (§1)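 A centromeric plasmid in strain YBZ-1 co-expressed Pumilio-1 PUF domain libraries, randomized at the three base-contacting residues of each repeat, with matching RNA elements; the strain carries a LexA–MS2 coat fusion and a HIS3 reporter. After four days on SC-Leu (input) or SC-Leu-His + 0.5 mM 3-AT (selection), the repeat regions were PCR-amplified and Illumina-sequenced. The interaction score is the log change in variant frequency from input to selection, using log2 and a pseudocount of 1 where absent.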
# PUM1 PUF domain R8-KYK = PUM1 PUF domain R8-KYK (Homo sapiens, UniProt Q14671 828-1176, N1122K;Q1126K)
# Summary of the method: as §1
# PUM1 PUF domain R8-GHR = PUM1 PUF domain R8-GHR (Homo sapiens, UniProt Q14671 828-1176, N1122G;Y1123H;Q1126R)
# Summary of the method: as §1
# PUM1 PUF domain R8-RYW = PUM1 PUF domain R8-RYW (Homo sapiens, UniProt Q14671 828-1176, N1122R;Q1126W)
# Summary of the method: as §1
# PUM1 PUF domain R4-MHW = PUM1 PUF domain R4-MHW (Homo sapiens, UniProt Q14671 828-1176, N971M;Q975W)
# Summary of the method: as §1
# PUM1 PUF domain R4-WAA = PUM1 PUF domain R4-WAA (Homo sapiens, UniProt Q14671 828-1176, N971W;H972A;Q975A)
# Summary of the method: as §1
# PUM1 PUF domain R5-PRS = PUM1 PUF domain R5-PRS (Homo sapiens, UniProt Q14671 828-1176, C1007P;Q1011S)
# Summary of the method: as §1
# PUM1 PUF domain R5-KWA = PUM1 PUF domain R5-KWA (Homo sapiens, UniProt Q14671 828-1176, C1007K;R1008W;Q1011A)
# Summary of the method: as §1
# PUM1 PUF domain R5-MYC = PUM1 PUF domain R5-MYC (Homo sapiens, UniProt Q14671 828-1176, C1007M;R1008Y;Q1011C)
# Summary of the method: as §1
# PUM1 PUF domain R5-FHK = PUM1 PUF domain R5-FHK (Homo sapiens, UniProt Q14671 828-1176, C1007F;R1008H;Q1011K)
# Summary of the method: as §1
# PUM1 PUF domain R5-KHH = PUM1 PUF domain R5-KHH (Homo sapiens, UniProt Q14671 828-1176, C1007K;R1008H;Q1011H)
# Summary of the method: as §1
# PUM1 PUF domain R1-KLC = PUM1 PUF domain R1-KLC (Homo sapiens, UniProt Q14671 828-1176, S863K;R864L;Q867C)
# Summary of the method: as §1
# PUM1 PUF domain R3-SNR = PUM1 PUF domain R3-SNR (Homo sapiens, UniProt Q14671 828-1176, C935S;R936N;Q939R)
# Summary of the method: as §1
# PUM1 PUF domain R3-MSR = PUM1 PUF domain R3-MSR (Homo sapiens, UniProt Q14671 828-1176, C935M;R936S;Q939R)
# Summary of the method: as §1
# PUM1 PUF domain R5-KYC = PUM1 PUF domain R5-KYC (Homo sapiens, UniProt Q14671 828-1176, C1007K;R1008Y;Q1011C)
# Summary of the method: as §1
# PUM1 PUF domain R4-DRC = PUM1 PUF domain R4-DRC (Homo sapiens, UniProt Q14671 828-1176, N971D;H972R;Q975C)
# Summary of the method: as §1
# PUM1 PUF domain R6-VFI = biological target: T1, PUM1 PUF domain R6-VFI (Homo sapiens, UniProt Q14671 828-1176, N1043V;Y1044F;Q1047I)
# T1 sequence: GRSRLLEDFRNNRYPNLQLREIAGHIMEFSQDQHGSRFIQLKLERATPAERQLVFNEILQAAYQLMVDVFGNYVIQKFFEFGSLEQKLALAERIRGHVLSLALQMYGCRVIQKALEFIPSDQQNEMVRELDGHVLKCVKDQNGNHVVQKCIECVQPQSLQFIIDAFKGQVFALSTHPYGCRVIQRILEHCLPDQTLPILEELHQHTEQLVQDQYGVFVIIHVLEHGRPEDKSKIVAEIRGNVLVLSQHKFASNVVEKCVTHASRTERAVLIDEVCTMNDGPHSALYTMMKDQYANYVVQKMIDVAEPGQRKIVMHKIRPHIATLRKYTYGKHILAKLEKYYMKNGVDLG
# Summary of the method: as §1
# PUM1 PUF domain R7-ENR = PUM1 PUF domain R7-ENR (Homo sapiens, UniProt Q14671 828-1176, S1079E;E1083R)
# Summary of the method: as §1
# PUM1 PUF domain R3-LSC = PUM1 PUF domain R3-LSC (Homo sapiens, UniProt Q14671 828-1176, C935L;R936S;Q939C)
# Summary of the method: as §1
# PUM1 PUF domain R7-RGF = PUM1 PUF domain R7-RGF (Homo sapiens, UniProt Q14671 828-1176, S1079R;N1080G;E1083F)
# Summary of the method: as §1
sequence,measurement,setting,value
GGCUAGAACUAGUGGAUCCCCCGGCGCCCGGCGGCUCGAGCCCGGGUAAGUGUCAAUAGUCUGCAUGCCGCCGGGCGCCAUGCCUGCAGGUCGACUCUAGAAAACAUG,binding signal,PUM1 PUF domain R5-FRW,3.47 log2 enrichment (interaction score)
GGCUAGAACUAGUGGAUCCCCCGGCGCCCGGCGGCUCGAGCCCGGGUAAGCGUAAAUAGUCUGCAUGCCGCCGGGCGCCAUGCCUGCAGGUCGACUCUAGAAAACAUG,binding signal,PUM1 PUF domain R8-KYK,3.86 log2 enrichment (interaction score)
same,binding signal,PUM1 PUF domain R8-GHR,3.27 log2 enrichment (interaction score)
same,binding signal,PUM1 PUF domain R8-RYW,5.69 log2 enrichment (interaction score)
GGCUAGAACUAGUGGAUCCCCCGGCGCCCGGCGGCUCGAGCCCGGGUAAGUGUAUAUAGUCUGCAUGCCGCCGGGCGCCAUGCCUGCAGGUCGACUCUAGAAAACAUG,binding signal,PUM1 PUF domain R4-MHW,3.93 log2 enrichment (interaction score)
same,binding signal,PUM1 PUF domain R4-WAA,4.4 log2 enrichment (interaction score)
GGCUAGAACUAGUGGAUCCCCCGGCGCCCGGCGGCUCGAGCCCGGGUAAGUGUGAAUAGUCUGCAUGCCGCCGGGCGCCAUGCCUGCAGGUCGACUCUAGAAAACAUG,binding signal,PUM1 PUF domain R5-PRS,1.55 log2 enrichment (interaction score)
same,binding signal,PUM1 PUF domain R5-KWA,2.43 log2 enrichment (interaction score)
same,binding signal,PUM1 PUF domain R5-MYC,4.74 log2 enrichment (interaction score)
same,binding signal,PUM1 PUF domain R5-FHK,3.51 log2 enrichment (interaction score)
same,binding signal,PUM1 PUF domain R5-KHH,2.08 log2 enrichment (interaction score)
GGCUAGAACUAGUGGAUCCCCCGGCGCCCGGCGGCUCGAGCCCGGGUAAGUGUAAAUUGUCUGCAUGCCGCCGGGCGCCAUGCCUGCAGGUCGACUCUAGAAAACAUG,binding signal,PUM1 PUF domain R1-KLC,5.07 log2 enrichment (interaction score)
GGCUAGAACUAGUGGAUCCCCCGGCGCCCGGCGGCUCGAGCCCGGGUAAGUGUAAGUAGUCUGCAUGCCGCCGGGCGCCAUGCCUGCAGGUCGACUCUAGAAAACAUG,binding signal,PUM1 PUF domain R3-SNR,0.8 log2 enrichment (interaction score)
same,binding signal,PUM1 PUF domain R3-MSR,3.44 log2 enrichment (interaction score)
GGCUAGAACUAGUGGAUCCCCCGGCGCCCGGCGGCUCGAGCCCGGGUAAGUGUAAAUAGUCUGCAUGCCGCCGGGCGCCAUGCCUGCAGGUCGACUCUAGAAAACAUG,binding signal,PUM1 PUF domain R8-KYK,2.92 log2 enrichment (interaction score)
same,binding signal,PUM1 PUF domain R5-PRS,4.36 log2 enrichment (interaction score)
same,binding signal,PUM1 PUF domain R8-GHR,1.48 log2 enrichment (interaction score)
same,binding signal,PUM1 PUF domain R8-RYW,4.31 log2 enrichment (interaction score)
same,binding signal,PUM1 PUF domain R5-KYC,5.13 log2 enrichment (interaction score)
same,binding signal,PUM1 PUF domain R5-FRW,1.07 log2 enrichment (interaction score)
same,binding signal,PUM1 PUF domain R4-DRC,5.15 log2 enrichment (interaction score)
same,binding signal,PUM1 PUF domain R6-VFI,3.71 log2 enrichment (interaction score)
same,binding signal,PUM1 PUF domain R4-WAA,1.39 log2 enrichment (interaction score)
GGCUAGAACUAGUGGAUCCCCCGGCGCCCGGCGGCUCGAGCCCGGGUAAGUCUAAAUAGUCUGCAUGCCGCCGGGCGCCAUGCCUGCAGGUCGACUCUAGAAAACAUG,binding signal,PUM1 PUF domain R7-ENR,3.14 log2 enrichment (interaction score)
GGCUAGAACUAGUGGAUCCCCCGGCGCCCGGCGGCUCGAGCCCGGGUAAGUGUAAUUAGUCUGCAUGCCGCCGGGCGCCAUGCCUGCAGGUCGACUCUAGAAAACAUG,binding signal,PUM1 PUF domain R3-SNR,3.93 log2 enrichment (interaction score)
same,binding signal,PUM1 PUF domain R3-LSC,2.84 log2 enrichment (interaction score)
same,binding signal,PUM1 PUF domain R3-MSR,2.82 log2 enrichment (interaction score)
GGCUAGAACUAGUGGAUCCCCCGGCGCCCGGCGGCUCGAGCCCGGGUAAGUUUAAAUAGUCUGCAUGCCGCCGGGCGCCAUGCCUGCAGGUCGACUCUAGAAAACAUG,binding signal,PUM1 PUF domain R7-RGF,3.87 log2 enrichment (interaction score)
GGCUAGAACUAGUGGAUCCCCCGGCGCCCGGCGGCUCGAGCCCGGGUAAGUGUUAAUAGUCUGCAUGCCGCCGGGCGCCAUGCCUGCAGGUCGACUCUAGAAAACAUG,binding signal,PUM1 PUF domain R5-MYC,2.86 log2 enrichment (interaction score)
same,binding signal,PUM1 PUF domain R5-KYC,5.51 log2 enrichment (interaction score)
same,binding signal,PUM1 PUF domain R5-FRW,3.35 log2 enrichment (interaction score)
same,binding signal,PUM1 PUF domain R5-FHK,4.76 log2 enrichment (interaction score)
